Dicer processing = inhibitors of human Dicer processing of pre-microRNA. Q9UPY3. cat-ELCCA pre-miR-21 Dicer processing, chemiluminescence; stronger effect = higher value. z-score at 25 µM. 47,000 tested, 6% active; in the data active means z-score above about 3, passing the limit was not always enough;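 further: plate controls were vehicle for no effect and no enzyme for full effect; higher signal means more uncleaved substrate so more Dicer inhibition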
Active calls of the source: *. This is one part of a sample in which hits are shown more often than they occur.

SMILES | Dicer processing
CCOc1ccc(N2C(=O)CC(Sc3nc(C)c(CC)c(C)c3C#N)C2=O)cc1 (configuration not stated) | 3.4*
COc1ccc(-c2nc(CN3C(=O)c4ccccc4S3(=O)=O)no2)cc1 | -0.31
N#Cc1c2c(c(=O)n3c1[nH]c1ccccc13)CCCC2 | -0.34
O=C(NCCN1CCOCC1)c1cc2n(n1)C(C(F)(F)F)CC(c1ccco1)N2 (configuration not stated) | 0.66
O=c1oc(-c2cccs2)nc2cccc(F)c12 | -0.69
C=CCNC(=S)NNC(=O)c1ccc2ncccc2c1 | -0.17
Clc1ccc(-c2nc(-c3ccncc3)no2)cc1 | 1.7
Cc1ccc(C2CC(=O)c3cnc(N4CCN(Cc5ccc6c(c5)OCO6)CC4)nc3C2)cc1 (configuration not stated) | 0.38
COc1ccc(/C=C/c2nn3c(-c4ccccc4Cl)nnc3s2)cc1 | 2.3
CCCOC(=O)C1=C(C)NC2=C(C(=O)CC(c3ccc(OC)cc3)C2)C1c1ccc(OC)cc1OC (configuration not stated) | -0.76
CCCN1C(=O)C2(/C(=C(/O)c3ccc(F)cc3)C(=O)C(=O)N2CCN(C)C)c2ccccc21 (configuration not stated) | 2.3
Cc1c2occ(-c3ccc4c(c3)OCO4)c2cc2c1oc(=O)c1ccccc12 | 0.19
COC(=O)C(CCSC)NS(=O)(=O)c1cc(C(F)(F)F)cc(C(F)(F)F)c1 (configuration not stated) | 4.8*
O=C(c1ccco1)c1coc2ccc(O)cc12 | 5.5*
CN(/N=C/C=N/Nc1ccccc1)c1ccccc1[N+](=O)[O-] | 0.25
CC(O)c1nc2ccccc2n1CC(=O)N(c1ccccc1)C(C)C (configuration not stated) | 0.62
COc1ccc(/C=C(\C#N)c2ccc([N+](=O)[O-])cc2)cc1[N+](=O)[O-] | 3.5*
Oc1ccccc1/C=N/Nc1cccc(C(F)(F)F)c1 | 1.7
CCn1c(C)[n+](CC(O)COc2ccccc2C)c2ccccc21 (configuration not stated) | 1
CCC(C)C(C(=O)O)N1C(=O)NC2NC(=O)NC21 (configuration not stated) | 1.2
S=C1CC(c2ccccc2)Sc2ccccc2N1 (configuration not stated) | 0.9
COc1ccc(C2NC(=O)c3c(sc4c3CCCC4)N2)cc1 (configuration not stated) | -1.2
CCOC(=O)C(C(=O)NCC1CCCO1)C1CCCCC1 (configuration not stated) | 4*
CN(C1CCCCC1)S(=O)(=O)c1ccc(CNC(=O)c2ccccc2)s1 | -3.1
Cc1nc(Nc2nc3ccccc3s2)[nH]c(=O)c1Cc1ccccc1 | -0.29
SMILES | Dicer processing
Cc1sc(N)c(C(=O)c2cccs2)c1C | -3.4
Cc1cc(C)n2c(SCc3ccc(Br)cc3)nnc2n1 | 1.3
CCCCN1C(=O)C(O)(CC(=O)c2ccc(-n3cccc3)cc2)c2cc(Br)ccc21 (configuration not stated) | 2.4
c1ccc(-c2cc(-c3ccccc3)c(N3CCCC3)nn2)cc1 | -0.94
Cc1nc2c(C)cccc2c2c1CCN2c1cccc(C(F)(F)F)c1 | -1.2
COc1cccc(C(Nc2cc(C)ccn2)c2ccc3ccc(C)nc3c2O)c1 (configuration not stated) | 6.8*
C=C(C)c1cccc(C(C)(C)NC(=O)NCCc2ccc(S(N)(=O)=O)cc2)c1 | 3.9*
O=S(=O)(Cc1ccc(Br)cc1F)c1ccccn1 | 1.8
O=[N+]([O-])c1cc(-c2nc(-c3cccc(C(F)(F)F)c3)no2)cs1 | 0.41
CCOc1cc(C)c(Cl)cc1S(=O)(=O)Nc1ccccn1 | 0.85
Clc1ccc(-c2csc(Cc3ccccc3)n2)cc1 | -0.8
CCOc1ccc(C2c3c(oc4ccc(C)cc4c3=O)C(=O)N2c2ccccn2)cc1 (configuration not stated) | 1.1
O=C(c1ccc([N+](=O)[O-])o1)N1CCN(C/C=C/c2ccccc2)CC1 | -1.1
Cc1ccc(C)c(-c2csc(Nc3ccc(S(N)(=O)=O)cc3)n2)c1 | 5.1*
CCC(=O)OC1CCC2(C)C3C(CC[C@H]2C1)C1C[C@@H](C)[C@](O)(C(C)=O)C1(C)C[C@H]3OC(=O)CC (some centres not stated) | -0.29
CCOC(=O)c1cc(-c2ccc(Br)s2)n[nH]c1=O | 0.81
Cc1sc2nc(SCC(=O)N3CCN(CCO)CC3)[nH]c(=O)c2c1C | -1.3
Oc1ccc(-c2csc(Cc3c[nH]c4ccccc34)n2)cc1O | 5.6*
COc1ccc(-c2c(C)oc3cc(OC(C)C(=O)O)ccc3c2=O)cc1OC (configuration not stated) | 1.3
O=C(N/N=C/c1ccc(Cl)cc1)Nc1cc(C(F)(F)F)cc(C(F)(F)F)c1 | 0.21
CCn1c(NCc2cc(Br)ccc2O)nc2ccccc21 | 1.6
Cc1c(-c2nnnn2-c2ccccc2)cnc2ccccc12 | 0.57
FC(F)(F)c1cc(-c2ccccc2)no1 | 0.22
CC(C)(C)c1cc(C(=O)Oc2cncc(Cl)c2)cc(C(=O)Oc2cncc(Cl)c2)c1 | 36*
COc1cc(OC)cc(N2C(=O)C3CC(C)=C(C)CC3C2=O)c1 (configuration not stated) | -2.2
SMILES | Dicer processing
CN1CCN(CC(=O)N2c3ccccc3C=Cc3ccccc32)CC1 | 7*
COc1ccc(C(=O)CSc2nc(C)cc(C)n2)cc1C | -0.42
Cc1nn(-c2ccccc2)cc1/C=N/NC(=O)CSc1nnc(-c2ccncc2)n1-c1ccccc1 | 1.5
CC(C)(C)c1ccc(NC(=O)NC2CCCc3ccccc32)cc1 (configuration not stated) | 1.4
CCOc1ccc(C2c3c(oc4ccccc4c3=O)C(=O)N2c2nnc(C(C)C)s2)cc1OCC (configuration not stated) | 0.09
COC(=O)c1ccc(/C=C/c2cccc(Cl)c2)s1 | 0.7
COc1ccccc1N1CCN(C(=O)C(C)Oc2ccnc3c(C)ccc(C)c23)CC1 (configuration not stated) | 3.6*
CC(C)(C)c1ccc(OCC(=N)N)cc1 | -2.5
COCCCN1C(=O)C(=O)/C(=C(\O)c2ccc(Cl)cc2)C12C(=O)N(C)c1ccccc12 (configuration not stated) | -0.78
CCOC(=O)n1c(=O)oc2ccc(S(=O)(=O)N3CCCCC3)cc21 | -0.71
Cc1cc(N=CN(C)C)c2ccccc2n1 | -1.7
C[C@]12CCC(=O)C=C1CC[C@@H]1[C@@H]2CC[C@@]2(C)[C@H]1CC[C@]2(O)C(=O)CO | 3.3*
CN(C)c1ccc(C2C(C#N)=C3N=C(N)c4ccccc4N3C3=C2C(=O)CCC3)cc1 (configuration not stated) | 3.4*
CC(=O)Nc1cc(C(=O)c2ccc(Cl)cc2)nn(-c2ccccc2)c1=O | 13
Cc1ccc(-c2cc3nc(C)c(-c4ccccc4)c(N)n3n2)cc1 | 0.66
COc1cc(C2C(C(=O)OCc3ccccc3)=C(C)NC3=C2C(=O)CC(C)(C)C3)ccc1OC(C)=O (configuration not stated) | 2.1
COC(=O)C1=C(C)NC2=C(C(=O)CC(c3ccc(OC)cc3)C2)C1c1cc(Cl)c(O)c(OC)c1 (configuration not stated) | 0.47
CCCCSC1=C(C#N)C(=O)NCS1 | 5.7*
C=CCOc1ccc(C2c3c(oc4ccccc4c3=O)C(=O)N2c2ccc(C)cn2)cc1OCC (configuration not stated) | 2.3
Cc1ccc(-c2cc(C(F)(F)F)c(C#N)c(=S)[nH]2)cc1 | -1
O=S(=O)(Nc1cccnc1Oc1ccc(Cl)cc1)c1ccc(Cl)cc1 | -0.24
CC(=O)[C@H]1CC[C@H]2[C@@H]3CCC4=CC(=O)CC[C@]4(C)[C@H]3CC[C@]12C | 1.4
Cc1noc(/C=C/c2sccc2C2OCCO2)c1[N+](=O)[O-] | 1.3
CCOc1cccc(-c2nc3ccc(Br)cc3c(=O)o2)c1 | 1.2
Cc1cc(C)nc(N/C=C2\C(=O)c3sccc3N(C)S2(=O)=O)n1 | -0.52
SMILES | Dicer processing
COc1ccc(C(=O)Oc2ccc(Cl)c3cccnc23)cc1OC | 4.5*
CN1C(=O)C2(/C(=C(/O)c3ccc(F)cc3)C(=O)C(=O)N2CCN2CCOCC2)c2ccccc21 (configuration not stated) | -0.71
CC(C)N(C(=O)CSc1nc2ccccc2s1)c1ccccc1 | -0.03
COCCOC(=O)C1=C(C)Nc2nc3ccccc3n2C1c1cccc(Cl)c1 (configuration not stated) | 1.7
O=c1[nH]c(=O)n(CCc2ccccc2)c2nc[nH]c12 | 0.05
Cc1coc(C)c1C(=O)CC1(O)C(=O)N(Cc2ccccc2)c2ccc(Br)cc21 (configuration not stated) | 3.8*
COc1ccc(-c2c(N)n(-c3ccccc3)c(=O)c3cc([N+](=O)[O-])ccc23)cc1OC | 3.4*
COc1ccc(NS(=O)(=O)c2ccc(NS(=O)(=O)c3ccccc3)cc2)nn1 | -0.12

Screening results as filed in PubChem BioAssay.
